In all, about 310,000 compounds went through this assay and about 410 (0.13%) were called active. Not shown: some 2% with an inconclusive outcome. A selection follows. Results with a measured potency or affinity are listed apart. Values without a mark were called inactive. How the calls were made is not given here.
Assay: inhibition of RSV-induced cytopathic effect – HEp-2 cells, primary 10 µM value included (AID 2391)
Conditions: at 10 µM, hits give high values

SMILES | CPE inhibition [%]
CCCn1c(SCC(=O)c2cc(OC)ccc2OC)nnc1-c1ccco1 | 1.5
CCOc1ccc(C(c2c(O)nc(SC)[nH]c2=O)c2c(O)nc(SC)[nH]c2=O)cc1 | 1.1
CCOC(=O)Cc1csc(NC(=O)C(NC(=O)C2CCCCC2)C(C)C)n1 (configuration not stated) | 3.52
O=[N+]([O-])c1cccc(-c2csc(Nc3ccccc3)n2)c1 | 0.52
COc1ccccc1Nc1nc(-c2cccnc2)cs1 | 7.69
CC(=O)c1ccc(OCCCC(=O)Nc2ccc(S(=O)(=O)N3CCOCC3)cc2)cc1 | 14.5
COc1ccc(C(=O)Nc2nc3ccccc3s2)cc1 | 4.56
COc1ccc(C(=O)Nc2nc3ccccc3s2)c(OC)c1 | 9.57
COc1ccc(C(C)=O)cc1CSc1nc2ccccc2c(=O)n1-c1ccccc1 | 3.07
Cc1c(C(=O)O)oc2c1ccc1ccccc12 | 9.18
COc1ccccc1OCC(=O)Nc1ccc2c(c1)OCO2 | 1.74
O=C1CN2C(=Nc3ccc(Br)cc3C2c2ccccc2)CCN1 (configuration not stated) | -0.32
COC(=O)CN1C(c2ccc(Cl)cc2)=Nc2ccc(Cl)cc2C1c1ccccc1 (configuration not stated) | 11.1
CCc1ccc(CNC(=O)c2ccc(OC3CCN(C(C)=O)CC3)c(OC)c2)nc1 | 1.43
Cc1cc(C)c(NC(=O)c2cccc(NC(=O)c3ccco3)c2)c(C)c1 | 2.64
O=C(O)CSc1nnc(Cn2c(=O)sc3ccccc32)n1-c1cccc(Cl)c1 | 0.38
NC(=O)CSc1nnc(Cn2c(=O)sc3ccccc32)n1-c1cccc(Cl)c1 | 2.54
Cc1ccc(N2CCN(c3ccc(NC(=O)CCC(=O)O)cc3)CC2)cc1 | -0.44
CCCOc1ccc(NC(=O)c2cc3cc(C)ccc3[nH]2)cc1 | -0.27
O=C(O)c1cc(Cl)c2c(c1)[C@@H]1C=CC[C@@H]1[C@H](c1ccc(S(=O)(=O)N3CCOCC3)cc1)N2 | 0.29
Cc1cc(C)c(NC(=O)c2ccc(S(=O)(=O)N3CCOCC3)cc2)c(C)c1 | 1.1
Cc1cc(C)c2c(c1)[C@@H]1C=CC[C@@H]1[C@H](c1ccc(S(=O)(=O)N3CCOCC3)cc1)N2 | 0.17
CC(=O)c1ccc2c(c1)C1C=CCC1C(c1ccncc1)N2 (configuration not stated) | -0.18

SMILES | CPE inhibition [%]
COc1ccc(N(CC(=O)Nc2ccc(F)cc2F)S(=O)(=O)c2c(C)nn(C)c2C)cc1 | -1.28
Cc1cc(-n2c(C)cc(C(=O)CN3C(=O)NC4(CCCCC4C)C3=O)c2C)no1 (configuration not stated) | 1.72
COc1ccc(N2CCN(c3nc4c(c(=O)n(C)c(=O)n4C)n3CCCc3ccccc3)CC2)cc1 | -1.29
CCOC(=O)C[C@H]1c2ccccc2S(=O)(=O)N1Cc1cc(OC)c(OC)c(OC)c1 | 1.62
Cc1ccccc1NC(=S)NCCc1ccc(S(N)(=O)=O)cc1 | 1.91
Cc1ccc(C)c(S(=O)(=O)N2CCCCC2CCNC(=O)C(=O)NC2CC2)c1 (configuration not stated) | -1.15
Cc1ccc(S(=O)(=O)N2CCCCC2CCNC(=O)C(=O)NC2CC2)cc1 (configuration not stated) | 0.46
Cc1ccc(CN(C)C(=O)c2cc(COc3ccc(F)cc3Cl)on2)o1 | 6.3
CSc1ccccc1OCc1cc(C(=O)N(C)Cc2cc(C)[nH]n2)no1 | 4.8
Cc1ccc(S(=O)(=O)NCCC(=O)NCc2ccccn2)cc1 | -1.85
O=C(O)c1cccc(CN2C(=O)c3ccccc3C2=O)c1 | 2.88
O=[N+]([O-])c1ccc(S(=O)(=O)Nc2cccc(-c3ccc(N4CCCC4)nn3)c2)cc1 | 22.4
O=[N+]([O-])c1ccccc1S(=O)(=O)Nc1ccc(-c2ccc(N3CCCC3)nn2)cc1 | -1.43
O=[N+]([O-])c1ccc(S(=O)(=O)Nc2cccc(-c3ccc(N4CCOCC4)nn3)c2)cc1 | 38.2
O=[N+]([O-])c1ccccc1S(=O)(=O)Nc1ccc(-c2ccc(N3CCOCC3)nn2)cc1 | -1.46
COc1ccc([N+](=O)[O-])cc1NC(=O)Cn1ccsc1=N | 4.59
O=C(Nc1cccc(Cl)c1)c1ccc(NCCCN2CCOCC2)c([N+](=O)[O-])c1 | 5.44
O=C(NCc1cccnc1)Nc1ccc(Br)cc1Cl | 1.28
COc1ccc(N2CCN(C(=O)CCc3cc(OC)c(OC)c(OC)c3)CC2)cc1 | 1.91
Cc1cc(NCCCn2ccnc2)n2nc(-c3ccc(F)cc3)cc2n1 | -1.16
CN(C)CCCNc1cc(-c2ccccc2)nc2cc(-c3cccc(F)c3)nn12 | -1.34
Cc1cc(NCCCO)n2nc(-c3cccs3)cc2n1 | 9
COCCNc1cc(C)nc2cc(-c3ccc(C)cc3)nn12 | 2.67

SMILES | CPE inhibition [%]
Cc1nc2cc(NC(=O)N(C)c3ccc4ccccc4c3)ccc2o1 | 12.7
CCOCCCn1c(SCC(=O)Nc2ccc(NC(C)=O)cc2)nc2ccccc2c1=O | 0.96
CC(=O)c1c(C)[nH]c(C(=O)OCC(=O)Nc2cccc(S(=O)(=O)N(C)C)c2)c1C | 6.22
CCN(CC)C1=N/C(=C\c2ccco2)C(=O)N1c1ccccc1 | 2.62
CCSC1=N/C(=C\c2ccccc2)C(=O)N1c1ccc(OC)cc1 | 2.7
CN(C(=O)CCCN1C(=O)c2ccccc2C1=O)C1CCCCC1 | 2.46
COc1ccc(CNC(=O)Nc2cc(C)ccc2C)cc1 | 2.36
O=C1CCC([N+](=O)[O-])C(c2ccc(Cl)c([N+](=O)[O-])c2)N1 (configuration not stated) | -2.01
O=C1CCSc2ccc(Cl)cc2N1Cc1ccc(Cl)cc1 | 45.3
O=C1CCSc2ccc(Cl)cc2N1Cc1ccccc1 | 1.94
Cc1ccc(S(=O)(=O)CCC(=O)Nc2sccc2C#N)cc1 | 0.59
COC(=O)Cc1ccc(NC(=S)N2CCN(c3ccc(OC)cc3)CC2)cc1 | 13.6
COc1ccc2nc(NC(=O)c3ccccc3F)sc2c1 | 3.79
COc1ccc2nc(NC(=O)c3ccccc3C(=O)O)sc2c1 | 1.92
Cc1ccc(S(=O)(=O)N2[C@@H](c3ccc(F)cc3)C(C(=O)O)=CC[C@H]2c2cccc(Cl)c2)cc1 | 1.86
CCc1cc(S(=O)(=O)N2CCN(C(=O)c3ccco3)CC2)ccc1OC | 3.94
C=CCN(Cc1nc(-c2cc(OC)ccc2OC)oc1C)C1CCS(=O)(=O)C1 (configuration not stated) | -0.75
CCOc1ccc(C2c3[nH]c4ccccc4c3CCN2Cc2cccn2-c2ncccn2)cc1 (configuration not stated) | 43.1
Fc1ccccc1C1c2[nH]c3ccccc3c2CCN1Cc1cccn1-c1ncccn1 (configuration not stated) | 16.6
CC(C)(C)c1ccc(-c2nc(C#N)c(NCc3cccnc3)o2)cc1 | 0.34
O=C(NCc1ccccc1)c1ccc[n+]([O-])c1 | 0.02
COc1ccc(C(C)(C)C)cc1NC(=O)c1ccc[n+]([O-])c1 | 0.85
CC(=O)C1=C(O)C(=O)N(c2nccs2)C1c1ccc(F)cc1 (configuration not stated) | 1.72

SMILES | CPE inhibition [%]
O=c1/c(=C\c2ccc(F)cc2)sc2n1CCCN=2 | 0.07
Cc1cccnc1Nc1nc(-c2ccc(F)cc2)cs1 | 14.5
CCCCN(CC)C(=O)c1cc2cc3ccc(OC)cc3nc2o1 | 20.6
Cc1ccc2cc3cc(C(=O)N4CCCCCC4)oc3nc2c1 | 58.9
CCCCN(C)C(=O)c1cc2cc3ccc(OC)cc3nc2o1 | 12.1
COc1ccc2cc3cc(C(=O)N4CCCCCC4)oc3nc2c1 | 5.67
Cc1ccc2cc3cc(C(=O)NC4CCCCC4)oc3nc2c1 | 4.34
COc1ccc2cc3cc(C(=O)N4CCCC(C)C4)oc3nc2c1 (configuration not stated) | -0.12
CCOc1cc(/C=N/N=C2/NC(=O)C(CC(=O)O)S2)ccc1OCc1ccc(Cl)cc1 (configuration not stated) | 2
COc1ccc(/C=N/N=C2/NC(=O)C(CC(=O)O)S2)cc1OCc1ccc(Cl)cc1Cl (configuration not stated) | 1.42
CC(C)NC(=O)CCNC(=O)c1ccc(F)cc1 | 0.45
CCCCCCC(C)n1[nH]c(=O)c2c(C)cc(C)nc21 (configuration not stated) | 6.56
O=C(Nc1ncccn1)c1cc(-c2cccc(Br)c2)nc2ccccc12 | 10.3
COc1cccc(-c2cc(C(=O)Nc3ccncc3)c3ccccc3n2)c1 | 18.1
O=C(NC1=NCCS1)c1cc(-c2cccnc2)nc2ccccc12 | 3.02
O=C(NC1=NCCS1)c1cc(-c2ccc(F)cc2)nc2ccccc12 | 8.35
COCCNC(=O)COC(=O)c1cc(-c2ccc(OC)cc2)nc2ccccc12 | 2.44
COCCCNC(=O)c1cc(-c2cccnc2)nc2ccccc12 | 1.57
Cc1ccc2nc(SCc3cn4cccnc4n3)[nH]c2c1 | 0.92
CC(C(=O)Nc1cccc([N+](=O)[O-])c1)n1nnc2ccccc21 (configuration not stated) | -0.02
CCC1Sc2ccc(S(=O)(=O)CCC(=O)Nc3c(Cl)cc(OC)cc3OC)cc2NC1=O (configuration not stated) | 12.2
Cc1ccc(N2CCN(C(=O)NC3CCCCC3)CC2C)cc1 (configuration not stated) | 3.66
COc1ccc(NC(=O)NCCCN2CCN(c3ccccc3F)CC2)cc1 | -2.01
